According to PubChem BioAssay (EPA / NIEHS):
Activity calls are given as the source filed them. Rule for the calls: active = hit-call score of the fitted dose curve at least 0.9, where 1 is the maximum; inactive = score below 0.9.

How the values were obtained:
[1] = read-out: Tumor necrosis factor receptor superfamily member 6 (Homo sapiens) (UniProt P25445); assay: LTEA_HepaRG_FAS: Life Technologies and Expression Analysis (LTEA) Assay for Fas cell surface death receptor (FAS) using HepaRG (AID 2283447); settings: mRNA level, 48 h; actives raise or lower the signal
In short: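 Differentiated human HepaRG cells, pre-cultured 48 h, were exposed in duplicate for 48 h to 8-point half-log concentrations (top 100 uM, 0.5% DMSO) in serum-free induction medium; FAS mRNA measured by qRT-PCR, normalized to ACTB/GAPDH/POLR2A, bidirectional fit versus DMSO.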

[2] = read-out: Fatty acid synthase (Homo sapiens) (UniProt P49327); assay: LTEA_HepaRG_FASN: Life Technologies and Expression Analysis (LTEA) Assay for Fatty Acid Synthase (FASN) using HepaRG (AID 2283448); settings: mRNA level, 48 h; actives raise or lower the signal
In short: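 HepaRG, 48 h exposure, 8-pt half-log series top 100 uM, 0.5% DMSO vehicle, duplicates. Readout: FASN transcript by Fluidigm qRT-PCR; housekeeping-normalized; bidirectional curve fit vs DMSO baseline.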

[3] = read-out: Cyclin D2 (CCND2), CCND2 (gene 894); assay: LTEA_HepaRG_CCND2: Life Technologies and Expression Analysis (LTEA) Assay for Cyclin D2 (CCND2) using HepaRG (AID 2283449); settings: mRNA level, 48 h; actives raise or lower the signal;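 note: CCND2 transcript measured by TaqMan qRT-PCR and normalised to three housekeeping genes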
In short: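 In this HepaRG study, an eight-point concentration series (max 100 uM, 0.5% DMSO) is applied for 48 h. CCND2 mRNA change is derived by qRT-PCR normalised to ACTB, GAPDH and POLR2A.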

[4] = read-out: Cyclin Dependent Kinase Inhibitor 1A (CDKN1A), CDKN1A (gene 1026); assay: LTEA_HepaRG_CDKN1A: Life Technologies and Expression Analysis (LTEA) Assay for Cyclin Dependent Kinase Inhibitor 1A (CDKN1A) using HepaRG (AID 2283450); settings: mRNA level, 48 h; actives raise or lower the signal
In short: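 Read-out is CDKN1A mRNA by TaqMan qRT-PCR, normalized to three housekeeping genes and fitted in both directions against the DMSO baseline. Human HepaRG cells were treated 48 h with test chemicals up to 100 uM in half-log steps, 0.5% DMSO.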

[5] = read-out: Cyclin D1 (CCND1), CCND1 (gene 595); assay: LTEA_HepaRG_CCND1: Life Technologies and Expression Analysis (LTEA) Assay for Cyclin D1 (CCND1) using HepaRG (AID 2283451); settings: mRNA level, 48 h; actives raise or lower the signal
In short: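 HepaRG plated 48 h, medium switched to serum-free induction medium, chemicals added in duplicate (top 100 uM, half-log steps, 0.5% DMSO) for 48 h, cells lysed, RNA measured by TaqMan qRT-PCR.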

[6] = read-out: catalase (CAT), CAT (gene 847); assay: LTEA_HepaRG_CAT: Life Technologies and Expression Analysis (LTEA) Assay for catalase (CAT) using HepaRG (AID 2283452); settings: mRNA level, 48 h; actives raise or lower the signal
In short: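 Differentiated HepaRG cells in serum-free induction medium were dosed 48 h in duplicate, eight half-log concentrations from 100 uM in 0.5% DMSO. Transcript measured by TaqMan qRT-PCR, normalised to ACTB/GAPDH/POLR2A, fitted bidirectionally against DMSO.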

[7] = read-out: flavin-containing dimethylaniline monooxygenases 3 (FMO3), FMO3 (gene 2328); assay: LTEA_HepaRG_FMO3: Life Technologies and Expression Analysis (LTEA) Assay for flavin-containing dimethylaniline monooxygenases 3 (FMO3) using HepaRG (AID 2283453); settings: mRNA level, 48 h; actives raise or lower the signal
In short: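 Eight-point concentration-response in serum-free HepaRG cultures (top 100 uM, 0.5% DMSO, 48 h). Read-out: FMO3 mRNA level normalized to three endogenous control genes, fitted bidirectionally versus vehicle.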

[8] = read-out: Cytochrome P450 (CYP1A1), CYP1A1 (gene 1543); assay: LTEA_HepaRG_CYP1A1: Life Technologies and Expression Analysis (LTEA) Assay for Cytochrome P450 (CYP1A1) using HepaRG (AID 2283454); settings: mRNA level, 48 h; actives raise or lower the signal
In short: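 HepaRG, 48 h post-plating switched to serum-free induction medium; 8-pt conc-response (top 100 uM, half-log, 0.5% DMSO), duplicates, 48 h. Lysis in RLT, TaqMan qRT-PCR for CYP1A1; gain or loss vs DMSO.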

[9] = read-out: CFLAR gene, CFLAR (gene 8837); assay: LTEA_HepaRG_CFLAR: Life Technologies and Expression Analysis (LTEA) Assay for CFLAR gene using HepaRG (AID 2283455); settings: mRNA level, 48 h; actives raise or lower the signal
In short: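 Gain- or loss-of-signal changes in CFLAR transcript were fitted bidirectionally relative to 0.5% DMSO. Cells (HepaRG, duplicate wells) were dosed for 48 h across eight half-log concentrations topping at 100 uM; quantitation by TaqMan qRT-PCR.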

[10] = read-out: Forkhead box O1 (FOXO1), FOXO1 (gene 2308); assay: LTEA_HepaRG_FOXO1: Life Technologies and Expression Analysis (LTEA) Assay for Forkhead box O1 (FOXO1) using HepaRG (AID 2283456); settings: mRNA level, 48 h; actives raise or lower the signal
In short: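 Using one lot of HepaRG hepatic cells kept in 0.5% DMSO, the team applied test chemicals in duplicate, half-log dilutions from 100 uM, for 48 h. Expression, normalised to ACTB/GAPDH/POLR2A, was compared with vehicle in either direction.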

[11] = CEETOX_H295R_TESTO: CeeTox H295R High-throughput Steroidogenesis Assay for Testosterone (TESTO) (AID 2283457); settings: actives raise or lower the signal
In short: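 H295R, passage ≤10, 48 h dosing; media extracted with MTBE → HPLC-MS/MS for testosterone; 7-pt standard curve sets LLOQ/ULOQ; bidirectional fit vs DMSO; MTT viability same wells.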

[12] = read-out: growth arrest and DNA damage 45 (GADD45A), GADD45A (gene 1647); assay: LTEA_HepaRG_GADD45A: Life Technologies and Expression Analysis (LTEA) Assay for growth arrest and DNA damage 45 (GADD45A) using HepaRG (AID 2283458); settings: mRNA level, 48 h; actives raise or lower the signal
In short: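 HepaRG, 48 h exposure, 8 conc. (top 100 uM, half-log steps), 0.5% DMSO vehicle, duplicates. Read-out: qRT-PCR mRNA level, housekeeping-normalized (ACTB/GAPDH/POLR2A). Curves fit bidirectionally vs DMSO baseline.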

[13] = read-out: Forkhead box O3 (FOXO3), FOXO3 (gene 2309); assay: LTEA_HepaRG_FOXO3: Life Technologies and Expression Analysis (LTEA) Assay for Forkhead box O3 (FOXO3) using HepaRG (AID 2283459); settings: mRNA level, 48 h; actives raise or lower the signal
In short: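 Gene-expression endpoint: FOXO3 transcript level by qRT-PCR in HepaRG cultures treated 48 h with chemicals up to 100 uM (half-log, 0.5% DMSO vehicle).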

[14] = read-out: ABC Transporter (ABCB1), ABCB1 (gene 5243); assay: LTEA_HepaRG_ABCB1: Life Technologies and Expression Analysis (LTEA) Assay for ABC Transporter (ABCB1) using HepaRG (AID 2283460); settings: mRNA level, 48 h; actives raise or lower the signal
In short: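 Human liver HepaRG line treated 48 h with up to 100 uM compound (eight half-log points, 0.5% DMSO); ABCB1 mRNA change fitted bidirectionally against DMSO controls.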

[15] = read-out: ABC Transporter (ABCC3), ABCC3 (gene 8714); assay: LTEA_HepaRG_ABCC3: Life Technologies and Expression Analysis (LTEA) Assay for ABC Transporter (ABCC3) using HepaRG (AID 2283462); settings: mRNA level, 48 h; actives raise or lower the signal
In short: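 Human HepaRG, 48 h dosing, 8-pt half-log series from 100 uM, 0.5% DMSO vehicle, duplicates. ABCC3 mRNA by TaqMan qRT-PCR, housekeeping-normalized; bidirectional curve fit vs DMSO.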

[16] = read-out: ABC Transporter (ABCB11), ABCB11 (gene 8647); assay: LTEA_HepaRG_ABCB11: Life Technologies and Expression Analysis (LTEA) Assay for ABC Transporter (ABCB11) using HepaRG (AID 2283463); settings: mRNA level, 48 h; actives raise or lower the signal
In short: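 Using HepaRG cultures held in 0.5% DMSO, chemicals were tested at half-log dilutions from 100 uM for 48 h. Induction or suppression of ABCB11 mRNA, normalized to ACTB, GAPDH and POLR2A, was fitted bidirectionally against vehicle.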

[17] = read-out: ABC Transporter (ABCC2), ABCC2 (gene 1244); assay: LTEA_HepaRG_ABCC2: Life Technologies and Expression Analysis (LTEA) Assay for ABC Transporter (ABCC2) using HepaRG (AID 2283464); settings: mRNA level, 48 h; actives raise or lower the signal
In short: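 HepaRG, 48 h post-plating; serum-free induction medium; cpd 8-pt, 100 uM top, half-log, 0.5% DMSO, duplicate, 48 h. Readout: ABCC2 mRNA by qRT-PCR, norm. ACTB/GAPDH/POLR2A. Bidirectional fit vs DMSO baseline.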

[18] = read-out: Broad substrate specificity ATP-binding cassette transporter ABCG2 (Homo sapiens) (UniProt Q9UNQ0); assay: LTEA_HepaRG_ABCG2: Life Technologies and Expression Analysis (LTEA) Assay for ABC Transporter (ABCG2) using HepaRG (AID 2283465); settings: mRNA level, 48 h; actives raise or lower the signal
In short: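 Gene expression of ABCG2 in HepaRG liver cells is quantified by qRT-PCR following 48 h exposure across an eight-point series topping at 100 uM. Values come from bidirectional fitting relative to DMSO vehicle.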

[19] = read-out: ATP-citrate lyase (ACLY), ACLY (gene 47); assay: LTEA_HepaRG_ACLY: Life Technologies and Expression Analysis (LTEA) Assay for ATP-citrate lyase (ACLY) using HepaRG (AID 2283466); settings: mRNA level, 48 h; actives raise or lower the signal
In short: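 ACLY expression changes in human HepaRG liver cells are quantified by qRT-PCR after 48 h exposure to test chemicals (maximum 100 uM, half-log steps). Values are fitted in both directions relative to 0.5% DMSO vehicle.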

[20] = read-out: growth arrest and DNA damage 45 (GADD45B), GADD45B (gene 4616); assay: LTEA_HepaRG_GADD45B: Life Technologies and Expression Analysis (LTEA) Assay for growth arrest and DNA damage 45 (GADD45B) using HepaRG (AID 2283461); settings: mRNA level, 48 h; actives raise or lower the signal
In short: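 HepaRG, ~100,000 cells/well, 48 h plating; serum-free induction medium; cpd 100 uM top, half-log x8, 0.5% DMSO, duplicate, 48 h; lysis in RLT, RNA isolation, qRT-PCR; norm ACTB/GAPDH/POLR2A; bidirectional fit vs DMSO.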

Measured: AC50

Chain of Broad substrate specificity ATP-binding cassette transporter ABCG2 (Homo sapiens) (Q9UNQ0 whole entry, looked up): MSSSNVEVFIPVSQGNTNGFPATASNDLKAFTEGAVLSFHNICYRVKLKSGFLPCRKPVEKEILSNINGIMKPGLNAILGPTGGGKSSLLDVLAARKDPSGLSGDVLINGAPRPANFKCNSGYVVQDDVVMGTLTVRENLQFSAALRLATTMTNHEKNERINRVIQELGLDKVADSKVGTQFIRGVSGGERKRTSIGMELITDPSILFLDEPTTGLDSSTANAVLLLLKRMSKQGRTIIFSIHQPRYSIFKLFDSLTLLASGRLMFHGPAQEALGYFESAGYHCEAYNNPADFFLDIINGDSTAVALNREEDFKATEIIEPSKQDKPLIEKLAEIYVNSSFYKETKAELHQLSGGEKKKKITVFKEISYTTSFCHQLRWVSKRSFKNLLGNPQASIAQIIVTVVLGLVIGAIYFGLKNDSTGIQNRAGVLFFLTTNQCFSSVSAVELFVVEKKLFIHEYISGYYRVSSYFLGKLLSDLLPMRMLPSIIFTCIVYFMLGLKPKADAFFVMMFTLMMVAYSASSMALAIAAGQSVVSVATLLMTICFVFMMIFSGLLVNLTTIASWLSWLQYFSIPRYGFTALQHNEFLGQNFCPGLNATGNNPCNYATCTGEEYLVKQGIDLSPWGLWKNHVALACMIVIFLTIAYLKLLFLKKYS
Chain of Fatty acid synthase (Homo sapiens) (P49327 whole entry, looked up): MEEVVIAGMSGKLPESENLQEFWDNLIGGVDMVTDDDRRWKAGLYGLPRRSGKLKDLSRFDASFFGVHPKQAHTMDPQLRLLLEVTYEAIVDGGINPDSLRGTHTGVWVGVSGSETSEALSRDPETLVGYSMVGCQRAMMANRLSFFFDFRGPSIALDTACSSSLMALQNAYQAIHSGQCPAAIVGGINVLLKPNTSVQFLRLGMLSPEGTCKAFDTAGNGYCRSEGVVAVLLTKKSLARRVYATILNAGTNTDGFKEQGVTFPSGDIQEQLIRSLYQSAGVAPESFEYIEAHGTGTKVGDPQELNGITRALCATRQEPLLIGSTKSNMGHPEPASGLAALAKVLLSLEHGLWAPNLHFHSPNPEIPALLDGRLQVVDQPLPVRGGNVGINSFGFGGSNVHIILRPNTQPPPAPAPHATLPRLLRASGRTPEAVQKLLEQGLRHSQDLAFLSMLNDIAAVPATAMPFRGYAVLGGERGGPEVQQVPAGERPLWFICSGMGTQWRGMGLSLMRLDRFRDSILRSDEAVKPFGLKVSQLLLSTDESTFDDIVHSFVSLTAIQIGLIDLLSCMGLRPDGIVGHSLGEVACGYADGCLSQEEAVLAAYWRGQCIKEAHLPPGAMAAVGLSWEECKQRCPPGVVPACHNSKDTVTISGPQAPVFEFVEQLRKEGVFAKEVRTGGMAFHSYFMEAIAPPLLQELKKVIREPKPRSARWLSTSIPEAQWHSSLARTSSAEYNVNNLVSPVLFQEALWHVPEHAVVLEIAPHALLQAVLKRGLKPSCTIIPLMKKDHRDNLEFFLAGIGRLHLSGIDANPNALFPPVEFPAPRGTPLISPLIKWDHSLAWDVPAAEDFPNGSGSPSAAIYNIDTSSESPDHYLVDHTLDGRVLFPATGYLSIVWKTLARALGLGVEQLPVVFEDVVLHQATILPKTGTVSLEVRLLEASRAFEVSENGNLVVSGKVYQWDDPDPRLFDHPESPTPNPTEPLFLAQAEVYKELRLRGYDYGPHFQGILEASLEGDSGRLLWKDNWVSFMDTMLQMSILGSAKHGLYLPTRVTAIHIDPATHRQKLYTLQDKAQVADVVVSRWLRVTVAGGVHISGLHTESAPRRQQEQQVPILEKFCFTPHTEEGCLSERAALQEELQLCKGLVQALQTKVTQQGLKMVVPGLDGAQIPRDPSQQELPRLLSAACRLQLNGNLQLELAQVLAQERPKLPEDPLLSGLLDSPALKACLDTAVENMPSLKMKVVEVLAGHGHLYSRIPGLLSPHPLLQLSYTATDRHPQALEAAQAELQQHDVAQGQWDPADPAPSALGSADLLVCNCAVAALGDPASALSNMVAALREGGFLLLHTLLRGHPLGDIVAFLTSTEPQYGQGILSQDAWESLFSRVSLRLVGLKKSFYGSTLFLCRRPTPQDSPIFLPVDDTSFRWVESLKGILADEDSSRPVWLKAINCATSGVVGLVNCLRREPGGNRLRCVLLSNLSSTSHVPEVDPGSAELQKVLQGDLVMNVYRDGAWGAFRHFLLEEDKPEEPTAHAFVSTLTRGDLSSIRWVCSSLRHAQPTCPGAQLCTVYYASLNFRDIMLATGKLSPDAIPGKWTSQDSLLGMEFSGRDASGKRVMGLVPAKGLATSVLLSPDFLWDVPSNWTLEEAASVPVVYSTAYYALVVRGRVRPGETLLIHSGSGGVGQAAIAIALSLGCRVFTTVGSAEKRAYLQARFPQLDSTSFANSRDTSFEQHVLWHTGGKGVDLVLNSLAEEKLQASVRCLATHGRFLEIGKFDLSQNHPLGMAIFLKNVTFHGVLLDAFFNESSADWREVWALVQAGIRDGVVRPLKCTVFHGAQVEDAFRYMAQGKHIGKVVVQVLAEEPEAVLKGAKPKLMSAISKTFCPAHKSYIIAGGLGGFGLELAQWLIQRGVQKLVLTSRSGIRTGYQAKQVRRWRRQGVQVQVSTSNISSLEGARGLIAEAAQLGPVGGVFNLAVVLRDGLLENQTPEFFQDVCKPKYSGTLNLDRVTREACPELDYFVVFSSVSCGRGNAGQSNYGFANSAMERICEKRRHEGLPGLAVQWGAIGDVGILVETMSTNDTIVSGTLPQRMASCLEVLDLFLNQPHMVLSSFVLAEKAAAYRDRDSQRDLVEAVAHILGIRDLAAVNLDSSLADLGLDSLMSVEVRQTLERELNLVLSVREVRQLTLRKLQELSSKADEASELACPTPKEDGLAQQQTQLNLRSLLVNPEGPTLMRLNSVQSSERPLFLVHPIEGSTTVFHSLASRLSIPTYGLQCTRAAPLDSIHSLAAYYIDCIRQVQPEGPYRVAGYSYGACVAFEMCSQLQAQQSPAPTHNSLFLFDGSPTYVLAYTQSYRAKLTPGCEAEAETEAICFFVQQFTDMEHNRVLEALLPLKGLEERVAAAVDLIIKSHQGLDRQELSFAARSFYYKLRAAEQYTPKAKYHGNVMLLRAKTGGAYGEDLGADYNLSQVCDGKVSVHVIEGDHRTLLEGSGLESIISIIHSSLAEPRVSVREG

CNC(=O)ON=C(SC)C(=O)N(C)C
inactive: [1] | [2] | [3] | [4] | [5] | [6] | [7] | [8] | [9] | [10] | [11] | [12] | [13] | [14] | [15] | [16] | [17] | [18] | [19]

C#CC(C)(C)NC(=O)c1cc(Cl)cc(Cl)c1
inactive: [1] | [3] | [4] | [5] | [6] | [7] | [9] | [10] | [12] | [13] | [15] | [16] | [18] | [19]
active: [2] 0.0239 µM | [8] 33 µM | [14] 50 µM | [17] 27.3 µM

CCNc1nc(Cl)nc(NC(C)(C)C#N)n1
inactive: [1] | [2] | [3] | [4] | [5] | [6] | [7] | [9] | [10] | [12] | [13] | [14] | [15] | [16] | [18] | [19]
active: [8] 24.9 µM | [17] 5.92 µM

CCCSP(=O)(OCC)Oc1ccc(Br)cc1Cl (centres undefined)
active: [8] 29.4 µM
inactive: [1] | [2] | [3] | [4] | [5] | [6] | [7] | [9] | [10] | [12] | [13] | [14] | [20] | [15] | [16] | [17] | [18] | [19]
